# High-throughput results from PubChem.
# Luc counter – counter-screen: inhibitors of Kinase-Glo firefly luciferase | 200,000 compounds, 0.28% hits | Kinase-Glo luciferase, ATP luminescence, 8 min | Potency, µM (top dose mostly 38.3 µM), for the others: top-dose activity change, negative = inhibition, actives largely listed as inhibitors; further: nearly all actives have a fitted effect of over 60% in size
#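 Luminescence was the read-out, taken after 8-minute incubation at ambient temperature. Luciferase turned over luciferin with 10 uM ATP in imidazole pH 7.2 buffer containing KCl, MgCl2, Tween 20 and BSA.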
# ALDH1A1 block – blocks purified human ALDH1A1 activity; P00352; Purified ALDH1A1, NADH fluorescence, propionaldehyde substrate; Potency, µM (titrated, usually from 75.3 µM), for inactives: at the top dose activity, negative = inhibition, usual class: inhibitors; 220,000 compounds, 7.3% hits; active means well fitted inhibition curve with a large enough effect, not every such curve was filed as active; inconclusive means small, poorly fitted or top-dose-only effect, or another doubt; inactive means no such curve, though single readings can be large or run the other way;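 further: plate controls were no enzyme wells and a reference inhibitor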
# Target sequence (P00352 whole entry, looked up): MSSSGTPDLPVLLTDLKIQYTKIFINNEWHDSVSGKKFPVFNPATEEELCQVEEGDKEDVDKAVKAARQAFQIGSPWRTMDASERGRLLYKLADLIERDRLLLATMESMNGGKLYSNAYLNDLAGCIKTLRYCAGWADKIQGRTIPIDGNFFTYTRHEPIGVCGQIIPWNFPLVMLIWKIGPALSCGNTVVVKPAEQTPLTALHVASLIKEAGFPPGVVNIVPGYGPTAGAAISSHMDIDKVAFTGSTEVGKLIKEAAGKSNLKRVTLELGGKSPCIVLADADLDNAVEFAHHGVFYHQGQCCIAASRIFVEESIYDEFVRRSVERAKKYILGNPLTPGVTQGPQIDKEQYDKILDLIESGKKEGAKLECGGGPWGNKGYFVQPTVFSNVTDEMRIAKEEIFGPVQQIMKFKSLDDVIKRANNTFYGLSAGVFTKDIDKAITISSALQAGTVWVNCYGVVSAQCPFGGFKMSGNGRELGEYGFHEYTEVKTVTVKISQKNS
# HPGD block – inhibitors of human 15-hydroxyprostaglandin dehydrogenase (HPGD) | Potency, µM, inactives show at the top dose activity change, negative = inhibition, usual class: inhibitors | P15428 | 150,000 compounds, 4.3% hits | purified HPGD, NADH fluorescence kinetic, PGE2 substrate; active means well fitted inhibition curve with a large enough effect, not every such curve was filed as active; inconclusive means small, poorly fitted or top-dose-only effect, or another doubt; inactive means no such curve, though single readings can be large or run the other way
# Target sequence (P15428 whole entry, looked up): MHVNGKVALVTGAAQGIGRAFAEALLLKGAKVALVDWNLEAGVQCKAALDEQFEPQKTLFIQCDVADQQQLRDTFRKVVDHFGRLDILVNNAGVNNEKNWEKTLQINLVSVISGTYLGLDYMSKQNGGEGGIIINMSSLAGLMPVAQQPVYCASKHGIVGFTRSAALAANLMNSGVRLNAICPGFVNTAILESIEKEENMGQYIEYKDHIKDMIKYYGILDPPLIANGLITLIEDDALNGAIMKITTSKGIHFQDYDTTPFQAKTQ
#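 20 nM HPGD preincubated 15 min at room temperature with compound in 50 mM Tris-HCl pH 8, 0.01% Tween 20. Started with 1 mM NAD+ and 30 uM prostaglandin E2; NADH fluorescence (360/450 nm) read 5 times over 30-s intervals, last minus first.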
# Lamin A splicing – changes lamin A minigene splicing in HeLa cells | HeLa LMNA splicing GFP/RFP minigene ratio, 48 h | Potency, µM (titrated, usually from 46.1 µM), without a hit: at the highest dose ratio change, negative = inhibition, usual class: inhibitors | 200,000 compounds, 0.01% hits; active means well fitted inhibition curve with a large enough effect in the signal ratio, with a control signal flat, not every such curve was filed as active; inconclusive means small, poorly fitted or top-dose-only effect, or effect the other way, or a change in a side signal; the % refers to the signal ratio
#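 S3 HeLa cells stably expressing lamin A-EGFP splicing minigene plus DsRed2, 600 cells/well, 48 h compound exposure at 37C. Laser-scanning cytometry; analysed as GFP (500-530 nm)/RFP (575-640 nm) total intensity ratio; 0.5% DMSO vehicle.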
# IMPase Li cell – IMPase inhibition in cells with lithium potentiation; CHO-M1 cells, IP1 TR-FRET (IP-One), carbachol + lithium; Potency, µM (titrated, usually from 59.4 µM), without a hit: top-dose activity, negative = IMPase inhibition, usual class: inhibitors; 210,000 compounds, 0.35% hits; AID 1457;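 further: IP1 builds up when IMPase is blocked and the TR-FRET signal falls; plate controls were basal vehicle for no effect and high inhibitor control for full effect; nearly all actives have a fitted effect of over 50% in size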
#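 CHO-M1, 2000 cells/well, 16–30 h culture; cpd + low Li+, 30 min 37C; lysis with d2-IP1/Eu-anti-IP1 Ab, 10 min RT; TR-FRET 665/620 ratio and 620 channel; AC50 via Hill.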
# * hit, by the source's call; ? = inconclusive; nt = not tested or not shown; ! = not confirmed by another sample; [ ] = dose if it differs, or a comment. Hits are enriched below; roughly 9% of the tested compounds scored in any of these assays. Unless noted, the call rests on the fitted dose curve; in most records, active means well fitted curve in the direction sought with a large enough effect; inconclusive means small, poorly fitted or top-dose-only effect, or another doubt; inactive means no such curve, though single readings can be large; an effect the other way counts as inactive or inconclusive. Unless noted, on the % scale 0 is the no-effect control and ±100 the full control effect; potency means the concentration at half of the fitted maximal effect.
SMILES,Luc counter,ALDH1A1 block,HPGD block,Lamin A splicing,IMPase Li cell
COC(=O)CCC(=O)OC1(C)C(=O)C2=CN(c3ccccc3)C(c3ccc(OC)cc3)=CC2=C(Br)C1=O (stereo not drawn),-6%[7.66 µM],3.5µM*,-12%,8%[9.22 µM],6%
CCC(=O)N1CCc2cc(Br)cc(S(=O)(=O)NCCc3cccc(C)c3)c21,nt,nt,nt,2%[46 µM],nt
CCN(CC)S(=O)(=O)c1ccc(N2CCCC2)c(NC(=O)Cc2ccc(OC)cc2)c1,0%,1.1µM*,nt,nt,19%
Nn1c(SCc2cccc(C(F)(F)F)c2)nnc1-c1ccco1,-4%,22µM*,-18%,-4%,-3%[38.3 µM]
C=CCn1c(=S)[nH]c2sccc2c1=O,1%,32µM*,nt,8%[46 µM],-8%
O=C1C=C(c2cccs2)C[C@H](c2ccccc2)[C@H]1n1nnc([N+](=O)[O-])n1,1%,7.9µM*,-15%,?,9%
COc1ccc(NC(=S)NC(NC(=O)c2ccccc2Cl)C(Cl)(Cl)Cl)c([N+](=O)[O-])c1 (stereo not drawn),-2%,8.9µM*,-17%,10%,35%[38.3 µM]
CC(C)(C)C1CCC(OCC(O)CN2CCN(c3ccccn3)CC2)CC1 (stereo not drawn),2%,?,nt,nt,2%
Cc1cc(-c2ccccc2)nc(-c2ccccc2)c1C,13µM*,?,nt,-3%[46 µM],19%
CN1CCc2nc3sc(C(=O)NCc4ccccc4)c(N)c3cc2C1,1%,25µM*,nt,?,48%
CC(=O)O[C@]1(C(C)=O)CC[C@H]2[C@@H]3C[C@H](C)C4=CC(=O)CC[C@]4(C)[C@H]3CC[C@@]21C,-3%,32µM*!,-1%,?,-1%
C=CCNc1ncnc2sc(SC)nc12,nt,9%,nt,nt,nt
CC(=O)OC1CC(OC(C)=O)[C@]2(C)C(CC(OC(C)=O)[C@]3(C)C2CC[C@@]2(C)C(c4ccoc4)OC(=O)C4O[C@]432)C1(C)C (stereo partly drawn),-2%,0%,7%,nt,28%
COC(=O)[C@H](Cc1c[nH]c2ccccc12)NC(=O)Nc1ccccc1OC,nt,-4%,nt,nt,nt
CCOc1ccc(NC(=O)COC(=O)CCCc2c[nH]c3ccccc23)cc1,1%,16µM*,-16%,7%,-2%[38.3 µM]
O=C(COc1ccc(Br)cc1)NNC(=S)NC(=O)c1ccccc1[N+](=O)[O-],-5%,-8%,-4%,?,0%
Cc1c(NC(=O)CSCc2ccc(Br)cc2)c(=O)n(-c2ccccc2)n1C,0%,-9%,nt,?,8%
O=C(CCC1CCCN(C(=O)c2ccc3c(c2)OCO3)C1)N1CCN(c2ccccn2)CC1 (stereo not drawn),0%,?,nt,?,6%
CCSc1nnc(-c2ccccc2SC)o1,0%,?,nt,?,11µM*
Cc1ccc2cc(CCNC(=O)CC(C)(C)C)c(=O)[nH]c2c1C,9%,4%,-25%,-9%,13µM*
O=C(O)CCc1ccc(-c2cccs2)o1,0%,1µM*,22µM*,1%,22%[38.3 µM]
C=CCOc1c(Br)cc(CNc2ccc(NC(=O)C(C)C)c(OC)c2)cc1OC,0%,?,-5%,-4%[0.0737 µM],19%[38.3 µM]
O=C(CC(c1ccccc1)c1cc(Br)ccc1O)NCCN1CCOCC1 (stereo not drawn),1%,-64%,14µM*,11%,39%[38.3 µM]
COc1ccc(-n2c(SCC(=O)N3CCCc4ccccc43)nc3c([nH]c4ccccc43)c2=O)cc1,nt,nt,nt,-8%[46 µM],nt
CN1CCC(=NOc2ccc([N+](=O)[O-])cc2)CC1,-3%,-17%,nt,18%[46 µM],-5%
SMILES,Luc counter,ALDH1A1 block,HPGD block,Lamin A splicing,IMPase Li cell
Cc1cn([C@@H]2C[C@H](N=[N+]=N)[C@H](CO)O2)c(=O)[nH]c1=O,4%[17.1 µM],-8%[20.9 µM],-6%,-13%,-3%
C(=C\c1ccccc1)/CSc1nnc(-c2cnccn2)n1Cc1ccco1,-2%,22µM*,-20%,?,15%
O=S(=O)(c1cccc2c(I)cccc12)N1CCCNCC1,-1%,2%,-11%,?,-12%
CCOC(=O)c1ccc(N=Nc2c(C)c(C#N)c(O)[nH]c2=O)cc1,-4%,-5%,nt,nt,-7%
COc1cccc(-c2cc(C(=O)NC3CCCC3)no2)c1,3%,?,16µM*,-10%,22%[38.3 µM]
Cc1cc(C(=O)COC(=O)C2=NNC(=O)CC2)c(C)n1-c1ccccc1,14%,16µM*,-19%,7%,8%[38.3 µM]
COC(=O)C1C2C=CC3(CN(Cc4cccs4)C(=O)C13)O2 (stereo not drawn),5%,-10%,-8%,-6%,2%[38.3 µM]
CCOc1ccc(C(=O)N/N=C/c2cc(Cl)ccc2[N+](=O)[O-])cc1,1%,-10%,22µM*,8%,2%
Cc1cc(C)c(C#N)c(SCCS(=O)(=O)Cc2ccc(Cl)cc2)n1,-6%,5µM*,-17%,-1%,?
COc1ccc(S(=O)(=O)n2oc(=O)cc2-c2ccccc2)cc1,5%,?,-14%,3%,26%[38.3 µM]
O=[N+]([O-])c1cccc2c[nH]nc12,-3%,-15%,32µM*,nt,10%
C=CCn1c(CCNC(=O)c2cccs2)nnc1SCC(=O)Nc1cccc(Cl)c1C,9%,10µM*,-20%,9%,3%[38.3 µM]
COc1ccc(C2CC2/C(C)=N/OC(=O)c2cccs2)cc1 (stereo not drawn),-2%,-14%,22µM*,15%,27%[38.3 µM]
CCc1ccc(NC(=O)Cn2c(=O)ccc3cc(S(=O)(=O)N4CCCC4)ccc32)cc1,nt,nt,nt,12%[46 µM],nt
Cc1cccc(N2C(=O)CS(=O)(=O)C23C(=O)N(Cc2c(F)cccc2Cl)c2ccccc23)c1 (stereo not drawn),nt,nt,nt,2%[46 µM],nt
CCN1CCN(c2nc3sc4c(c3c(=O)n2-c2ccc(OC)cc2)CCCCC4)CC1,0%,10µM*,-14%,-14%,-2%[38.3 µM]
Cc1ccc(C(=O)Oc2oc(-c3ccco3)nc2C=Nc2ccc(Cl)cc2)cc1,-3%,?,6.3µM*,-9%,40%[38.3 µM]
COc1ccc(C2C(C(C)=O)=C(O)C(=O)N2CCN(C)C)cc1OC (stereo not drawn),-2%,-1%,-3%,-5%,13%[38.3 µM]
Cc1noc(C)c1CSc1ncnc2sc3c(c12)CCCCC3,-1%,28µM*,?,3%,20%
C/C(=N\NC(=O)COc1ccc(C(C)(C)C)cc1)c1cc2ccccc2o1,-2%,-9%,?,?,5%
CCOc1ccc(CCNC(=O)CCn2c(=O)c3cccn3c3ccc(F)cc32)cc1,nt,nt,nt,-6%[46 µM],nt
CCC1=C2CC[C@H]3C(=O)N(c4ccccc4)C(=O)[C@H]3[C@H]2[C@@]2(Cc3ccccc3)C(=NCCOC)OC(=O)N2C1=O,-2%,3%,-14%,nt,-6%
CCCn1c(SCC(=O)c2ccc3c(c2)OCCO3)n[nH]c1=O,-1%,?,nt,1%[46 µM],4%
CC1=C(C(=O)OCC(C)C)C(c2cccc(F)c2)N2C(=O)C(C)SC2=N1 (stereo not drawn),-1%,0.45µM*,?,5%,29%[38.3 µM]
CCCC1CC(C)(C(=O)CSc2n[nH]c(-c3ccccc3)n2)OC1=O (stereo not drawn),3%,10µM*,-30%,-16%,21%[38.3 µM]
